In the library only some 8% were active in any assay of this set; here they are far more common.
MARV entry inh = qHTS for Inhibitors of binding or entry into cells for Marburg Virus; Potency, µM (doses to about 49.2 µM), for the others: at the top dose activity change, negative = inhibition, usual class: inhibitors; 18,000 tested, 6.5% active; AID 720532, 2013; Marburg virus pseudotype entry/binding inhibition, cell-based
LASV entry inh = qHTS for Inhibitors of binding or entry into cells for Lassa Virus; 18,000 tested, 4.1% active; Lassa virus pseudotyped entry inhibition, cell-based qHTS; Potency, µM (top dose mostly 49.2 µM), without a hit: at the top dose activity change, negative = inhibition, most hits filed as inhibitors
Active calls of the source: *; ! = repeats disagree; [ ] = remark or other dose. Calls follow the shape of the full dose curve; tested in HEK293 cells. % is scaled to controls: 0 for no effect and ±100 for the full control effect; potency is read from the fitted curve at half-maximal effect.

`CC(CCN1CCCCc2nc(C)c(C)cc21)=NO[C@H](C)c1cn([C@H](CO)Cc2ccccc2)nn1` gave MARV entry inh inconclusive and LASV entry inh 9%[8.59 µM].
COc1ccc([C@]23Cc4ccccc4[C@H](O2)C2=C(CC(C)(C)CC2=O)O3)cc1 was read as MARV entry inh 6%[8.59 µM] and LASV entry inh -3%[8.59 µM].
For CCCCC(=O)OCC(=O)[C@]1(O)Cc2c(O)c3c(c(O)c2[C@@H](O[C@H]2C[C@H](NC(=O)C(F)(F)F)[C@H](O)[C@H](C)O2)C1)C(=O)c1c(OC)cccc1C3=O the results were MARV entry inh inconclusive and LASV entry inh 2.8µM*.
`COc1cc(OC)c([C@@H]2O[C@H](CO)[C@@H](O)[C@H](O)[C@@H]2O)c(OC)c1` gave MARV entry inh 102%[8.59 µM] and LASV entry inh 14%[8.59 µM].
`COc1cc(CC(C)N)c(OC)cc1Br` (stereo unspecified) gave MARV entry inh 18µM* and LASV entry inh inconclusive.
Screening COCCN1C(=O)NC(CCc2ccccc2)C(C(C)=O)=C1C (stereo unspecified) returned MARV entry inh 5%[8.59 µM] and LASV entry inh 11%[8.59 µM].
Screening COc1cccc(CN2c3ccc(Br)cc3C(O)CS2(=O)=O)c1 (stereo unspecified) returned MARV entry inh -14% and LASV entry inh -19%.
`O=C(C=Cc1ccccc1)Nc1cccc(C(=O)NCCCc2ccccc2)c1` gave MARV entry inh 30% and LASV entry inh 49%.
Screening C[C@]12CCC3c4ccc(O)cc4CCC3[C@@H]1CCC2=O (stereo partly specified) returned MARV entry inh 15%[17.8 µM] and LASV entry inh -17%[17.8 µM].
For OC[C@@H](O)[C@H]1O[C@@H]2O[C@@H](C(Cl)(Cl)Cl)O[C@@H]2[C@H]1O the results were MARV entry inh -8% and LASV entry inh -5%.
For Cc1ccc(CN2[C@@H](C)[C@@H](C)Oc3c(Cl)cccc3[S+]2(=O)[O-])cc1 the results were MARV entry inh 14% and LASV entry inh -7%.
C=CCOC(=O)C(C(C)=O)[C@@H](NC(=O)OC)c1cccc(C)c1 (stereo partly specified) was read as MARV entry inh inconclusive and LASV entry inh -18%[8.59 µM].
O=C(C=Cc1ccccc1)Nc1cccc(C(=O)N2CCCC2)c1 was read as MARV entry inh 42% and LASV entry inh 38%.
`O=C1C=CC2=C3c4cc(O)c(O)cc4CC3(O)COC2=C1O` (stereo unspecified) gave MARV entry inh 3.2µM* and LASV entry inh -16%.
`CS(=O)(=O)c1ccc(-c2cccc3c2OC(CNC(=O)c2ccnc(Cl)c2)C3)cc1` (stereo unspecified) gave MARV entry inh 9% and LASV entry inh 7%.
COc1ccc(-c2ccc3c(NC(=O)C4CC4)n[nH]c3n2)cc1 was read as MARV entry inh 49% and LASV entry inh 4%.
COc1cc2ncn(-c3cc(OC(C)c4ccccc4Cl)c(C(N)=O)s3)c2cc1OC (stereo unspecified) was read as MARV entry inh 3.5µM*.
Cc1ccc(C=CC2=C[C@]3(C)C[C@]2(C)[C@H](c2ccc(C)cc2)CC3=O)cc1 was read as MARV entry inh -4%[8.59 µM] and LASV entry inh -8%[8.59 µM].
`CN(C)C(=O)OC1=C(c2ccccc2)Sc2ccccc2-n2cccc21` gave MARV entry inh -18% and LASV entry inh inconclusive.
`COC(=O)[C@@]1(C=C2c3ccc(F)cc3[C@@H](OC)[C@@H]2C)[C@@H]2c3ccccc3O[C@@H]21` gave MARV entry inh inconclusive and LASV entry inh 1%[8.59 µM].
`c1ccc2nc(N3CCNCC3)ccc2c1` gave MARV entry inh 32µM*! and LASV entry inh -10%.
Screening CC[C@@H]1OC(=O)[C@@H](C)[C@H](O[C@H]2C[C@@](C)(OC)[C@@H](O)[C@H](C)O2)C(C)[C@H](O[C@H]2O[C@@H](C)C[C@@H](N(C)C)[C@@H]2O)[C@@](C)(O)C[C@H](C)C(=O)[C@@H](C)[C@H](O)[C@@]1(C)O (stereo partly specified) returned MARV entry inh inconclusive and LASV entry inh 0%.
CCCCCCCCCCOCC(O)CN (stereo unspecified) was read as MARV entry inh inconclusive and LASV entry inh 32µM*.
`COc1ccc2c(c1)[C@@]1(OCCC=C[C@@H]1C)C(=O)N2CC1CC1` gave MARV entry inh -7%[8.59 µM] and LASV entry inh 13%[8.59 µM].
For COC(=O)C1=C[C@H]([C@@H](C)[C@H](OC)c2ccccc2Br)[C@H]2[C@H]1c1ccccc1N2C the results were MARV entry inh -16%[8.59 µM].
For CC(C)=CCN1C(=O)C2(CC(C)=C[C@@H](C)O2)c2c(Br)cccc21 (stereo partly specified) the results were MARV entry inh 11%[8.59 µM] and LASV entry inh -13%[8.59 µM].
For CC(C)C1C(=O)N(Cc2cn(CC3CCCCC3)nn2)CCS(=O)(=O)N1Cc1ccc(-c2ccc(F)nc2)cc1 (stereo unspecified) the results were MARV entry inh inconclusive and LASV entry inh 20µM*.
Screening CN(C(Cc1ccc(OS(=O)(=O)c2cccc3cnccc23)cc1)C(=O)N1CCN(c2ccccc2)CC1)S(=O)(=O)c1cccc2cnccc12 (stereo unspecified) returned MARV entry inh inconclusive and LASV entry inh 10µM*.
Cn1cnnc1Sc1c([N+](=O)[O-])ncn1C was read as MARV entry inh -3% and LASV entry inh -9%.
CN(C)CC/C=C1\c2ccccc2Sc2ccc(Cl)cc21 was read as MARV entry inh 11µM*! and LASV entry inh 28µM*!.
Screening COc1ccc2c(c1)[C@@]1(OCCC=C[C@@H]1C)C(=O)N2Cc1ccc(F)cc1 returned MARV entry inh 28%[8.59 µM] and LASV entry inh 40%[8.59 µM].
COC(=O)c1ccc(CN2C(=O)[C@]3(OCCC=C[C@@H]3C)c3cc(OC)ccc32)cc1 was read as MARV entry inh -23%[8.59 µM] and LASV entry inh 8%[8.59 µM].
CN1CCCC(CC2c3ccccc3Sc3ccccc32)C1 (stereo unspecified) was read as MARV entry inh 7.9µM* and LASV entry inh inconclusive.
For Nc1ccccc1C(=O)C=Cc1ccccc1 the results were MARV entry inh 11%[8.59 µM] and LASV entry inh 13%[8.59 µM].
For COc1cc2ncn(-c3cc(OCCc4ccccc4)c(C(N)=O)s3)c2cc1OC the results were MARV entry inh inconclusive and LASV entry inh 7.9µM*.
Screening CC1=CC2C(=O)c3cccc(O)c3C(=O)C2C(O)=C1 (stereo unspecified) returned MARV entry inh 11% and LASV entry inh -5%.
Cc1c(C(=O)NCC2(N3CCOCC3)CCCC2)cnn1-c1nccc(-c2ccccc2F)n1 was read as MARV entry inh inconclusive and LASV entry inh -21%.
CCC1(C2CCN(Cc3ccccn3)CC2)NC(=O)N(CC2COc3ccccc3O2)C1=O (stereo unspecified) was read as MARV entry inh -1% and LASV entry inh -8%.
For O=C(c1cccs1)N1C[C@@H](O)[C@@H](n2cc(C3CC3)nn2)C[C@@H]1c1ccc(Cl)cc1 the results were MARV entry inh 7%.
Oc1cccc(O)c1O was read as MARV entry inh inconclusive and LASV entry inh -8%.
Screening Nc1ccn([C@@H]2O[C@H](CO)[C@@H](O)C2O)c(=O)n1 (stereo partly specified) returned MARV entry inh 5µM* and LASV entry inh 7.1µM*.
Screening COC(=O)C1=C(C)N(Cc2ccccc2)C(=NCc2cc(OC)c(OC)c(OC)c2)NC1c1cccc(F)c1 (stereo unspecified) returned MARV entry inh -17%[8.59 µM].

Bioassay records deposited in PubChem by National Center for Advancing Translational Sciences (NCATS).
